In PubChem BioAssay (NCATS) one finds outcome, Potency and activation data, which are given here for two molecules.

The nature of test [1]: Validation of Assay for Modulators of Lamin A Splicing (AID 1459; active = well fitted curve in the direction sought with a large enough effect in the signal ratio; the % refers to the signal ratio;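 also: cells exposed to compound for two days before reading; 0% is about no effect; ratio rise marks activators and ratio drop marks inhibitors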). In outline:
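Splicing correction read as GFP (500-530 nm) over DsRed2 (575-640 nm) object intensity after 48 h compound exposure of reporter HeLa S3 clones (600 cells/well, 2% FBS medium); ancitabine and cycloheximide titrations, 0.5% DMSO as vehicle.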

Test [2] addresses DNA repair nuclease/redox regulator APEX1 (Homo sapiens) (UniProt P27695). Nature of the test: qHTS Validation Assay for Inhibitors of the Human Apurinic/apyrimidinic Endonuclease 1 (APE1) (AID 1705;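 also: TAMRA fluorescence gain over two minutes as APE1 cuts a quenched THF abasic duplex; series mostly up to about 57 µM; % is scaled to controls: 0 for no effect and ±100 for the full control effect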). The procedure, abridged:
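Activity read as rising fluorescence (598 nm emission, 525 nm excitation) from incision of a TAMRA/BHQ-2 duplex carrying a THF abasic site (50 nM). Compound and enzyme sat 15 min at RT before substrate start; signal change between first and third 60-s reads.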
A general note: Quantitative high-throughput screening tests each substance at several concentrations.

Test [3] in a line: Counterscreen for APE1 Inhibitors: Fluorescent Dye Displacement Validation Assay (AID 1707).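 Also: plate controls were ThO with dsDNA and no compound for no effect and ThO without dsDNA for full effect.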 In outline:
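Endpoint fluorescence read at 480 nm excitation / 540 nm emission; DNA-binding compounds lower signal by displacing 250 nM Thiazole Orange from 50 nM dsDNA containing a tetrahydrofuran abasic site, Tris-HCl pH7.5 buffer with NaCl and MgCl2.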
(Counterscreens check selectivity or assay interference.)

Test [4] addresses Endonuclease 4 (Escherichia coli (strain K12)) (UniProt P0A6C1). Nature of the test: Counterscreen for APE1 Inhibitors: qHTS Validation Assay for Inhibitors of Endonuclease IV (AID 1708). Also: % is scaled to controls: 0 for no effect and ±100 for the full control effect. In outline: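 Incision of a double-stranded 50 nM TAMRA/BHQ-2 abasic substrate was followed kinetically (525/598 nm, reads every 60 s) after 15 min enzyme–compound preincubation with 2 nM EndoIV in pH 7.5 Tris buffer with MgCl2, DTT and Tween-20; concentration-response format.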

Test [5] in a line: qHTS for differential inhibitors of proliferation of Plasmodium falciparum line 7G8 (AID 1815).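 Also: parasite growth measured after three days of incubation; plate controls were vehicle wells for no effect and reference inhibitor wells for full effect.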
Test [6] in a line: qHTS for differential inhibitors of proliferation of Plasmodium falciparum line GB4 (AID 1816).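 Also: parasite growth measured after 72 h incubation; 0% = vehicle DMSO and -100% = reference inhibitor.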 To be noted: Potency: Plasmodium falciparum GB4 proliferation inhibition.
Test [7] is described as follows: qHTS for differential inhibitors of proliferation of Plasmodium falciparum line 3D7 (AID 1876).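 Also: parasite growth measured after three days of culture; 0% = vehicle wells and -100% = reference inhibitor wells.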
A short description of test [8]: qHTS for differential inhibitors of proliferation of Plasmodium falciparum line D10 (AID 1877).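 Also: parasites grown with compound for 72 h before DNA staining; plate controls were vehicle wells for no effect and reference inhibitor wells for full effect.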
Test [9] can be described thus: qHTS for differential inhibitors of proliferation of Plasmodium falciparum line Dd2 (AID 1882).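 Also: series mostly up to about 29 µM; plate controls were DMSO vehicle for no effect and 0.29 µM artemisinin for full effect; nearly all actives have a fitted effect of over 65% in size.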 The conditions noted are these: Potency: Plasmodium falciparum Dd2 proliferation inhibition. The procedure, abridged:
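SYBR Green DNA fluorescence (ex 485, em 535 nm) after overnight lysis quantifies parasite growth; compound exposure lasted 72 h at 37 C on infected red cells at 2.5% hematocrit, 0.3% parasitemia (final). Artemisinin 0.29 uM and vehicle wells define normalization.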

Test [10] can be described thus: qHTS for differential inhibitors of proliferation of Plasmodium falciparum line HB3 (AID 1886).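 Also: parasites grown with compound for 72 h before SYBR Green readout; plate controls were vehicle for no effect and reference inhibitor for full effect.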 The conditions noted are these: Potency: Plasmodium falciparum HB3 proliferation inhibition.
Test [11] in a line: qHTS Assay for Modulators of Human Peripheral Myelin Protein 22 (PMP22) Expression/Activity (AID 1967; active = well fitted curve in the direction sought with a large enough effect in the signal ratio; the % refers to the signal ratio;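 also: 0% = untreated cells and 100% end not stated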). The procedure, abridged: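 Readout is the corrected green/red luminescence ratio after 24 h compound exposure, normalised to untreated cells (0%). Engineered MSC80 mouse Schwann cells express green luciferase from the mouse Pmp22 promoter and red luciferase from EF-alpha as internal control.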

For test [12], the target named is Ferritin light chain (Equus caballus) (UniProt P02791). Description: qHTS Validation Assay for Identification of Novel General Anesthetics (AID 2323). Also: series mostly up to about 77 µM; % is scaled to controls: 0 for no effect and ±100 for the full control effect. The procedure, abridged:
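Competitive displacement of the profluorescent anesthetic 1-AMA (50% saturated, PBS) from 10 uM apoferritin, 10 min, room temperature. Activity is normalized 380/535 nm fluorescence; concentration-response fitted with a four-parameter Hill equation.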

The target of test [13] is ATP-dependent DNA helicase Q1 (Homo sapiens) (UniProt P46063). Description: qHTS Validation Assay for Inhibitors of RecQ-Like Dna Helicase 1 (RECQ1) (AID 2353).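 Also: plate controls were DMSO vehicle for no effect and enzyme-free control for full effect.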 The procedure, abridged:
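RECQ1T1 50 nM; forked duplex (20 bp + 30-nt ss tails) 200 nM, ATP 2 mM final; pH 8.0, 2 mM MgCl2, 2.5 ug/ml poly(dI-dC); 15 min compound preincubation; discontinuous kinetic read over 2 h at RT.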

Test [14] can be described thus: Validation screen for small molecules that induce DNA re-replication in MCF 10A normal breast cells (AID 463097). Also: 0% is about no effect; nearly all actives have a fitted effect of over 60% in size. The procedure, abridged:
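Read-out is Hoechst total nuclear intensity by fluorescence scanning imager, flagging increased high-DNA-content nuclei. Compounds were incubated with MCF 10A cells for 48 hr (37 C, 5% CO2) before 40 min staining.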

Test [15] is described as follows: Quantitative high throughput screen for delayed death inhibitors of the malarial parasite plastid, 96 hour incubation (AID 488745).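 Also: luciferase-expressing P. falciparum in erythrocytes at 2% hematocrit and 0.1% parasitemia; series mostly up to about 29 µM; % is scaled to controls: 0 for no effect and ±100 for the full control effect; nearly all actives have a fitted effect of over 70% in size.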 In outline: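 Readout is firefly luciferase luminescence from an integrated reporter in P. falciparum; lower signal marks inhibited growth. Cultures at 2% hematocrit and 0.1% parasitemia were treated with compound across two generations (96 h, 37 C, 5% CO2).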

Test [16] is described as follows: Quantitative high throughput screen for delayed death inhibitors of the malarial parasite plastid, 48 hour incubation (AID 488752). Also: % is scaled to controls: 0 for no effect and ±100 for the full control effect; nearly all actives have a fitted effect of over 65% in size. In outline:
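First, compound was pinned into RPMI 1640 medium containing 0.5% Albumax. Next, reporter-parasite-infected erythrocytes were added to 2% hematocrit and 0.1% parasitemia. After 48 h at 37 C under 5% CO2, luciferase detection reagent was added and luminescence read.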

For test [17], the target named is M-phase phosphoprotein 8 (Homo sapiens) (UniProt Q99549). Description: qHTS Validation Assay for Inhibitors for MPP8 Chromodomain Interactions with Methylated Histone Tails (AID 488949). Also: nearly all actives have a fitted effect of over 55% in size. Also: potency is read from the fitted curve at half-maximal effect. The procedure, abridged: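 AlphaScreen proximity signal from streptavidin donor and Ni-chelate acceptor beads (10 ug/mL each) reported binding of MPP8 to trimethyl-K9 H3(1-18) peptide, both at 50 nM. The complex formed 30 min before a 30 min compound exposure at room temperature, in PBS pH 7.4.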

Test [18] deals with Thyrotropin-releasing hormone receptor (Homo sapiens) (UniProt P34981). Description: qHTS for Small Molecule Agonists and Allosteric Enhancers of Human TRH Receptor: Validation Screen for Agonists (AID 493127;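 active = calcium activation more than 3 SD above the typical response in the agonist read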;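 also: intracellular calcium rise by fluo-8 fluorescence before TRH EC20 addition; 0% is about no effect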). The conditions noted are these: TRH receptor agonist cell assay; at 2 µM; stronger effect = higher value. The procedure, abridged: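 Compounds are added by online pintool to dye-loaded TRHR cells while fluorescence is recorded every second. A rise in calcium signal during the agonist read marks activation; a later 10 nM TRH addition (EC20) serves the separate enhancer mode.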

Test [19] deals with Galactokinase (Homo sapiens) (UniProt P51570). Description: qHTS Validation Assay for Inhibitors of Human Galactokinase (GALK) (AID 493189). Also: 0% is about no effect. In outline: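 Inhibition was measured as remaining ATP, detected by luciferase luminescence after a 1 h room-temperature reaction. Final conditions: 5 nM GALK, 100 uM galactose, 35 uM ATP, pH 8.0 HEPES buffer.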
Test [20] is described as follows: Validation screen for small molecules that induce DNA re-replication in SW480 colon adenocarcinoma cells (AID 504364). Also: 0% is about no effect. The procedure, abridged: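 Image-based qHTS: compounds were incubated with SW480 cells for 48 hr, nuclei stained with Hoechst, and per-nucleus fluorescence intensity scanned to flag cells with excess DNA content.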
Test [21] in a line: qHTS for differential inhibitors of proliferation of Plasmodium falciparum line W2 (AID 1883).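 Also: parasites grown with compound for 72 h before lysis and staining; 0% = vehicle wells and -100% = control inhibitor wells.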 The conditions noted are these: Potency: Plasmodium falciparum W2 proliferation inhibition.

Unmarked numbers belong to inactive results. Results filed as inconclusive are left out. Calls of active or inactive are those of the source. Unless noted, calls follow the shape of the dose curve; as a rule, active = well fitted curve in the direction sought with a large enough effect; inconclusive = small, poorly fitted or top-dose-only effect, or another doubt; inactive = no such curve, though single readings can be large; an effect the other way counts as inactive or inconclusive.

Ferritin light chain (Equus caballus), sequence (P02791 2-175 limits assumed): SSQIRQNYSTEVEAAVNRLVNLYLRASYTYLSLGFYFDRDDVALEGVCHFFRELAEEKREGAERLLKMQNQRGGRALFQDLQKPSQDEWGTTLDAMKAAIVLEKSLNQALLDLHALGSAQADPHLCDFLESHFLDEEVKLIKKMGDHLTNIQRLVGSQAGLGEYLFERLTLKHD
ATP-dependent DNA helicase Q1 (Homo sapiens), sequence (P46063 whole entry, looked up): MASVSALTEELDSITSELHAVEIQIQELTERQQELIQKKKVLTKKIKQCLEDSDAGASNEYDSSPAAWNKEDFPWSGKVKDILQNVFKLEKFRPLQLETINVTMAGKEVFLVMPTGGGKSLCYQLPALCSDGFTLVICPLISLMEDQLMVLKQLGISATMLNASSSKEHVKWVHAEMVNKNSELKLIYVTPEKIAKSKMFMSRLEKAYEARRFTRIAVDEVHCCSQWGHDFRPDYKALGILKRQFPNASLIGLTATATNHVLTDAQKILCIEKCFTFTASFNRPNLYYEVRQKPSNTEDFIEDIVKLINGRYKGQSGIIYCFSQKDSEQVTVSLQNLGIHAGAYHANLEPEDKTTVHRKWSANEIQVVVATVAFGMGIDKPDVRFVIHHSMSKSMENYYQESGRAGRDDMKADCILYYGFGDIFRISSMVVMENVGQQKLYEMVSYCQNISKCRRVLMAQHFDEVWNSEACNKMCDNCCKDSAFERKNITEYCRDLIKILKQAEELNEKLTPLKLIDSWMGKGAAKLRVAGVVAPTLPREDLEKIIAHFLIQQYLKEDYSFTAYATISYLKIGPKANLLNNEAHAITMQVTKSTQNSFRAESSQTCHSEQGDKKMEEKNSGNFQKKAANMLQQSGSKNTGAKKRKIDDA
M-phase phosphoprotein 8 (Homo sapiens), sequence (Q99549 whole entry, looked up): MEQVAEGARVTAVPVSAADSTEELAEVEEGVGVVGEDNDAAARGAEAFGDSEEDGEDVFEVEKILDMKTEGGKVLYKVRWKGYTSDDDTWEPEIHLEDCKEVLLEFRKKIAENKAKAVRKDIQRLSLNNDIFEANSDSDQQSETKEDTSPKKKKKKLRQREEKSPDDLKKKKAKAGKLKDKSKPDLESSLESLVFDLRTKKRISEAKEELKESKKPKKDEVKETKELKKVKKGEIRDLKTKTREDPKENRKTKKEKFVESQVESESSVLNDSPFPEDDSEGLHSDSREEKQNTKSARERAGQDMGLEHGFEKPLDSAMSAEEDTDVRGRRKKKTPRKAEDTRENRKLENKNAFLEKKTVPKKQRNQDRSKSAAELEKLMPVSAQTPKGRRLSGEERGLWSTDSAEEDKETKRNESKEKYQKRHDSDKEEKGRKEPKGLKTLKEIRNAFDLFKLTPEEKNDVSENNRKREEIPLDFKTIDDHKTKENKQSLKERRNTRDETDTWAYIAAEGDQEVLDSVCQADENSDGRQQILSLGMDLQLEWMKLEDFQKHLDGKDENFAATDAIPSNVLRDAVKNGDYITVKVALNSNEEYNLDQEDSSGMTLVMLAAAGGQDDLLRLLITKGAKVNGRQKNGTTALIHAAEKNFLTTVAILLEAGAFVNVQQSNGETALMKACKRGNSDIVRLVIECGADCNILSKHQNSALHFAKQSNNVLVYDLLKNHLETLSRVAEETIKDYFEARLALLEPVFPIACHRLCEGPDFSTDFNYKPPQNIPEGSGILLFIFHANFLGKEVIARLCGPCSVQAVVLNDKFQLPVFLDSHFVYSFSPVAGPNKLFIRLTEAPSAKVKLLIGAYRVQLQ
Galactokinase (Homo sapiens), sequence (P51570 whole entry, looked up): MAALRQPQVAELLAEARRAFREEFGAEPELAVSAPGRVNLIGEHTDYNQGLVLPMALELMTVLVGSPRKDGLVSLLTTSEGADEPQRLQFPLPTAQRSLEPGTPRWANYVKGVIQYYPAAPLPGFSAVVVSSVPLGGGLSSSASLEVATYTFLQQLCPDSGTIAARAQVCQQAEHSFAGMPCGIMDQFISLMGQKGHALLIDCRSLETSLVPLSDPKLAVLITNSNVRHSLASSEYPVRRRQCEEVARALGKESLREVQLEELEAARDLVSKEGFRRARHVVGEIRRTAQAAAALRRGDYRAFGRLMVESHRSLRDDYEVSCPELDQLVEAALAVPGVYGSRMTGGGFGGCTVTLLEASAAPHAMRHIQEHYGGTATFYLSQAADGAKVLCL
Thyrotropin-releasing hormone receptor (Homo sapiens), sequence (P34981 whole entry, looked up): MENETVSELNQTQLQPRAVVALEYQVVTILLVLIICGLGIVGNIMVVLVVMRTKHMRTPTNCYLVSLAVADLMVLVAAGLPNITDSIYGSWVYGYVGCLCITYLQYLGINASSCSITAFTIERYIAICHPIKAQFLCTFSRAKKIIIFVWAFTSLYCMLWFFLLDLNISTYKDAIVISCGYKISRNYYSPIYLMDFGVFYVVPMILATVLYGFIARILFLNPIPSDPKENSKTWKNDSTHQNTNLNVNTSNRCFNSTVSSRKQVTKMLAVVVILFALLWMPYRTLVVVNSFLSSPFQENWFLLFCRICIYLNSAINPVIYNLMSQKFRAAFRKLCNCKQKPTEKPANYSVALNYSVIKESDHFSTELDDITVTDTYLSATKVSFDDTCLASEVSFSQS
DNA repair nuclease/redox regulator APEX1 (Homo sapiens), sequence (P27695 whole entry, looked up): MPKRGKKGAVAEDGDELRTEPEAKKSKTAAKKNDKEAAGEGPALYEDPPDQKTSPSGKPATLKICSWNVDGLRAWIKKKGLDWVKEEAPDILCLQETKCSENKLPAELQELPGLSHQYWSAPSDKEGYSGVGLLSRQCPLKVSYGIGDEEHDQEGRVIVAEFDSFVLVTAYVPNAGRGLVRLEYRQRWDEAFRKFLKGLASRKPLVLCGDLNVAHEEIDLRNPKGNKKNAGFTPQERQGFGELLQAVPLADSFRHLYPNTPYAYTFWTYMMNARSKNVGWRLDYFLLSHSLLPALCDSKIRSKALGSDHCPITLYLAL

Turning to `Nc1ncnc2c1ncn2[C@@H]1O[C@H](CO)[C@H](O)[C@H]1O`, the molecule was classed as inactive in [1], in [4], in test [11], in [12], in [14] and in [19]. Besides, the outcome in test [20] was inactive. Also, the Potency result in test [2], in [3], in test [5], in test [6], in [7] and in test [8] was “inactive” each time. Further, the Potency entry in test [9], in [10], in [13], in test [15], in test [16] and in [17] was “inactive” throughout. In addition, the activation in [18] is 1.5%.

Consider `NC(=S)NCCCC(N)C(=O)O` (centres undefined), for which the molecule was called inactive in test [1], in test [4], in test [12], in test [14], in test [19] and in [20]. For the same molecule, the Potency result in [2], in test [3], in test [5], in [7], in test [8] and in [9] was “inactive” in each case. For the same molecule, the Potency result in [21], in [10], in test [13], in [15] and in test [16] was “inactive” each time. Besides, in test [17], the Potency was 20 µM (active). Besides, the activation in test [18] is -0.25%.
